# Experimental data as given in PubChem BioAssay AID2113 (National Center for Advancing Translational Sciences (NCATS), 2009).
# Records with an inconclusive call do not appear. A number with no mark means an inactive call. Calls of active or inactive are those of the source. Calls come from the whole dose curve; as a rule, active = well fitted curve in either direction with a large enough effect; inconclusive = small, poorly fitted or top-dose-only effect; inactive = no such curve, though single readings can be large or run the other way.
# Target: Lysosomal alpha-glucosidase (Homo sapiens) (UniProt P10253)
# Test: Confirmation of Inhibitors and Activators of Human alpha-Glucosidase From Spleen Homogenate;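 for Potency: fluorescence of 4-methylumbelliferone released from a fluorogenic glucopyranoside substrate at pH 5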; for activity change, both directions: 0% is about no effect
# Conditions: alpha-glucosidase enzyme activity; series mostly up to 60.5 µM; activity change, both directions: at the top concentration
# Outline: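 Fluorogenic assay using human spleen homogenate (1 ug) as enzyme source with 1 mM 4-methylumbelliferyl-alpha-D-glucopyranoside, pH 5.0 citrate buffer, 40 min at 37 C. 4-MU read (Ex 365/Em 440) after NaOH/glycine stop; AC50 from Hill fits.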
# Potency is the fitted concentration of half-maximal effect.
Structure (SMILES),Potency,"activity change, both directions"
CCCN1CNc2c(c(=O)[nH]c(=S)n2CCc2ccc(C)cc2)C1,25.1 µM (active),–
COc1cccc2ccc(/C=C/c3ccc4c(c3)OCO4)nc12,–,2.75%
N#Cc1c(-c2ccccc2)nc(SCc2nc(N)nc(N3CCCCC3)n2)[nH]c1=O,–,5.5%
Cc1sc(-c2cc3cc(Br)ccc3oc2=O)nc1-c1ccccc1,–,12.3%
O=C(Nc1cc(S(=O)(=O)N2CCOCC2)ccc1N1CCCC1)c1cc(=O)[nH]c2ccccc12,–,-13% [at 31.5 µM]
O=C(Cc1ncc(C(F)(F)F)cc1Cl)NCCc1ccccc1,–,0.772% [at 31.5 µM]
Cn1c(N)c(S(=O)(=O)c2ccc(Br)cc2)c2nc3ccccc3nc21,–,24% [at 31.5 µM]
O=C(O)c1c[nH]c2ccc(S(=O)(=O)N3CCOCC3)cc12,–,-20.1%
NC(=O)NN=C1c2cc(S(=O)(=O)N3CCOCC3)ccc2-c2ccc(S(=O)(=O)N3CCOCC3)cc21,–,-7.04%
CCc1sc(-c2cc3ccccc3oc2=O)nc1-c1cc(C)ccc1C,31.6 µM (active),–
COc1ccc(C#Cc2c[nH]c(=O)c3cncnc23)cc1OC,–,-4.96%
O=S(=O)(c1ccc(Cl)cc1)N1CCN(c2nc(-c3cccs3)nc3ccccc23)CC1,–,-2.9%
Cc1nc(-n2nnc(CO)c2CO)nc2c1CCC2,–,9.14%
Cc1cc(C)c(C(=O)Cn2cnc3cc([N+](=O)[O-])ccc3c2=O)cc1C,–,2.64% [at 31.5 µM]
Cc1c(Nc2c3ccccc3nc3ccccc23)c(=O)n(-c2ccccc2)n1C,–,-0.437% [at 31.5 µM]
Clc1ccc(-c2ccnc(Oc3cc(Cl)ccc3Cl)n2)cc1,–,-3.27% [at 31.5 µM]
Nc1cccc(S(=O)(=O)N2CCOCC2)c1,–,3.24%
Cc1cccn2c(=O)c3cc(C#N)c(=NC(=O)c4cccs4)n(CCCOC(C)C)c3nc12,–,4.63% [at 31.5 µM]

Structure (SMILES),Potency,"activity change, both directions"
COc1ccc(OC)c(/C=C/C(=O)N(C)CC(=O)Nc2ccc(C)cc2)c1,–,6.32% [at 31.5 µM]
CCCN1CNc2c(c(=O)[nH]c(=S)n2CCC)C1,–,-5.91%
CCCN1CNc2c(c(=O)[nH]c(=S)n2CCc2cc(Cl)cc(Cl)c2)C1,7.94 µM (active),–
Cc1cc(C)nc(SCc2cc(=O)c(OC(=O)c3ccco3)co2)n1,–,-1.64% [at 31.5 µM]
Cc1cccc2cc3c(NC(=O)c4ccccn4)nn(C)c3nc12,–,3.35% [at 31.5 µM]
COc1cc2cc(CN(Cc3nnnn3Cc3ccccc3)CC3CCCO3)c(=O)[nH]c2cc1OC (stereo not given),–,2.42% [at 31.5 µM]
Cc1ccc(CCNC(=O)CNC(=S)N(Cc2ccccc2)Cc2cccnc2)cc1,–,3%
O=c1oc2cc(O)ccc2cc1-c1nc2c(s1)CCc1ccccc1-2,31.6 µM (active),–
O=C(NC(C(=O)c1ccccc1)n1ccc(=O)[nH]c1=O)c1ccccc1 (stereo not given),–,-4.26% [at 31.5 µM]
O=C(Nc1nnc(-c2cccc(F)c2)s1)Nc1ccccc1F,–,8.27%
Cc1ccc(S(=O)(=O)N2CCN(C(=O)C3COc4ccccc4O3)CC2)cc1C (stereo not given),–,-17.9%
COc1ccccc1N1CCN(C(c2cccs2)C(C)NC(=O)c2cccs2)CC1 (stereo not given),–,-1.51% [at 31.5 µM]
COc1ccc(C(=O)N2CCN(c3ccc([N+](=O)[O-])c(NCCc4ccc(OC)c(OC)c4)c3)CC2)cc1,–,8.22%
COC(=O)c1cccc(S(=O)(=O)N2CCOCC2)c1,–,-0.712%
N#C/C(=C\c1c(N2CCCCC2)nc2ccccn2c1=O)C(=O)NC1CCS(=O)(=O)C1 (stereo not given),14.1 µM (active),–
O=C1Cc2cc(S(=O)(=O)N3CCN(c4ccc(CO)cc4)CC3)ccc2N1,25.9 µM [inhibitor] (active),–
CC1=C(C(=O)OC(C)C)C(c2cccc([N+](=O)[O-])c2)n2c(cc(=O)[nH]c2=S)N1 (stereo not given),–,0.195% [at 31.5 µM]
